hiPSC survival = increases survival of single human iPS cells; hit rate 0.044% among 360,000; survival enhancement, % at 20 µM; AID 602274; hiPSC single-cell survival, ATPlite luminescence; 100% = ROCK inhibitor wells, 0% = DMSO; in the data active means survival enhancement above about 18%;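 further: cells exposed to compounds for 16 hours before the ATP read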
PPC-1+TRAIL kill = compounds killing PPC-1 cancer cells with TRAIL present (potentiator screen, no TRAIL-free arm); AID 1443; hit rate 0.41% among 220,000; cell killing (% activity), % at 4 µM or 5 µM; PPC-1 cells + TRAIL, ATPLite viability luminescence;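 active means cell killing above 50% in the first pass at 4 µM, then a duplicate retest at 5 µM averaging 50% or more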;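 further: plate controls were cells with TRAIL plus DMSO for no effect and medium-only wells lacking cells for full effect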
HIF-2a inh = inhibitors of HIF-2a. 786-0 RCC cells HIF-2a reporter, luciferase luminescence, overnight. inhibition, % at 18.8 µM. hit rate 0.72% among 360,000;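 active means inhibition of the luminescence signal of 40% or more relative to plate controls, in a single-dose primary screen at 18.75 µM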
TRAIL sens C8 = caspase-8 TRAIL sensitization; inhibition (viability loss, TRAIL sensitization), % at 10 µM; AID 624354; NB7+C8 cells + TRAIL, ATPlite viability luminescence; hit rate 1% among 360,000;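 active means compounds causing at least 50% loss of cell viability in the single-dose screen, relative to plate controls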
KKLEB cytotox = reduces viability of KKLEB cystic fibrosis airway cells; KKLEB CF airway cells viability, ATPlite luminescence, overnight; hits give low values; cells stimulated with P. aeruginosa culture filtrate; hit rate 0.36% among 360,000; AID 602141; activity change (cytotoxicity), % at 5 µM;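 active means corrected activity change at or below -50% at 5 µM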
CF NFkB block = inhibitors of cystic fibrosis induced NF-kB; KKLEB NF-kB-GFP reporter, PAF-induced, GFP fluorescence overnight; inhibition, % at 5 µM; hit rate 0.86% among 360,000;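 active means at least 50% inhibition at 5 µM, scaled per plate between neutral and stimulator controls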;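 further: PAF is a Pseudomonas aeruginosa culture filtrate used as stimulus; plate controls were PAF-stimulated DMSO wells for no effect and unstimulated DMSO wells for full effect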
* = called active by the depositor; / = not tested or not shown. Sampled rows, rich in hits. Any-hit rate of the full collection: about 2.2%.

SMILES	hiPSC survival	PPC-1+TRAIL kill	HIF-2a inh	TRAIL sens C8	KKLEB cytotox	CF NFkB block
Cc1c(NC(=O)c2ccc([N+](=O)[O-])o2)cccc1-c1nc2ncccc2o1	-0.7	/	33.4	22.2	-31.2	96.5*
COc1ccc(Nc2nc(N)c(C(=O)c3ccc(F)cc3)s2)cc1	-0.5	/	-108.8	5.8	-10.9	41.0
C=CCn1c(O)c(C2=c3ccccc3=NC2=O)s/c1=N/c1nccs1	-2.9	16.3	-0.6	33.5	-12.7	9.9
Oc1c(CN2CCOCC2)cc(COCc2ccccc2)c2cccnc12	10.4	55.3*	17.3	53.0*	1.3	-2.5
COc1ccc(CCN(C)C(=O)c2ccc(S(=O)(=O)Nc3ccccc3F)cc2)cc1OC	-0.3	/	12.4	8.6	3.7	8.0
Cc1ccc2nc(-c3ccc(NC(=O)COC(=O)c4ccc([N+](=O)[O-])o4)cc3)sc2c1	-2.9	50.6*	-59.7	71.5*	-10.8	-21.1
CS(=O)(=O)c1ccc(C(=O)OCC(=O)NC(=O)C2COc3ccccc3O2)cc1[N+](=O)[O-] (centres undefined)	0.6	/	1.5	-1.9	24.1	7.8
Cc1ccc(Nc2nc(N)c3ccccc3n2)cc1Cl	-0.7	/	-106.5	68.8*	-46.2	0.8
Fc1ccccc1-c1csc(=Nc2cccnc2)n1CC1CCCO1 (centres undefined)	-1.5	14.1	-27.0	4.5	10.8	-19.3
CCS(=O)(=O)c1nc(S(=O)(=O)c2ccc(C)cc2)c(NCCCn2ccnc2)s1	-0.5	/	1.8	-15.7	-19.8	-17.1
NC(=S)N/N=C1\CCOc2ccc(F)cc21	-0.2	14.5	-2.6	-15.9	-3.8	5.7
C=CC[C@]12C=C(OC)C(=O)C(OC)=C1O[C@@H](c1ccc3c(c1)OCO3)[C@H]2C	-2.3	/	9.1	0.0	5.5	1.6
O=c1[nH]c(CSc2ccccn2)nc2c1oc1ccccc12	-1.1	30.9	-56.5	30.1	-0.5	9.9
CCC(=O)Nc1ccc(NC(=S)NC(=O)c2oc3ccccc3c2C)cc1	4.0	2.1	-2.3	2.0	-15.6	1.3
O=C1c2ccccc2C(=O)c2cc(N3CCCCC3)ccc21	-2.7	/	-10.2	86.5*	-63.2*	-123.1
O=C(c1ccccc1)C(CCc1ccccn1)CCc1ccccn1	-1.1	/	-146.3	0.8	3.9	-26.9
O=C(O)c1ccccc1C(=O)Nc1ccc(Oc2cccc3ccccc23)cc1	-1.1	5.0	78.3*	-0.4	19.8	7.1
COc1ccccc1Sc1nc(-c2ccccn2)ncc1OC	23.0*	-1.2	2.8	-1.7	2.1	1.3
COc1ccccc1CNC(=O)[C@H](C)NC(=O)C1CCN(C(=O)[C@@H](N)CCSC)CC1	0.0	/	8.0	3.0	-17.8	-6.6
COc1ccc(NC(=O)CSc2nc(N)c(C#N)cc2C#N)cc1	-0.5	2.3	-7.7	-24.2	-2.5	5.1
CC(=O)Nc1ccc(S(=O)(=O)N(Cc2cccnc2)Cc2cc3ccccc3[nH]c2=O)cc1	0.7	/	-13.1	20.4	-24.2	81.3*
COc1cc(OC)cc(C(=O)N2CCC(C(=O)NCCc3ccccc3)CC2)c1	-0.1	/	-24.1	-4.7	10.9	8.3
COc1ccc(-c2nc(CS(=O)(=O)CC(=O)NCCCN3CCOCC3)c(C)o2)cc1	-0.3	/	9.1	-3.4	10.4	-9.7
Cc1c(P(=S)(c2ccccc2)c2ccccc2)[n+]2ccccc2n1CCc1ccccc1	-3.8	/	7.0	52.7*	-8.1	44.7
CN(Cc1ccccc1NCC(=O)Nc1ccccc1C#N)C1CCCCC1	-0.6	15.1	9.9	3.8	2.9	-0.4
SMILES	hiPSC survival	PPC-1+TRAIL kill	HIF-2a inh	TRAIL sens C8	KKLEB cytotox	CF NFkB block
Cc1ccc(C)c(/C=C/C(=O)c2ccccc(=O)c2O)c1	-1.2	13.6	71.7*	18.7	-10.6	-17.2
CC(=O)c1ccc(S(=O)(=O)N2CCC(C(=O)Nc3ncc(C)s3)CC2)cc1	-0.8	/	15.4	10.2	-0.6	1.4
O=C(N/N=C/c1cc(Br)ccc1O)C(c1ccncc1)N1CCOCC1 (centres undefined)	0.7	18.6	9.0	53.0*	7.6	-5.5
COc1cccc(-c2nc(CS(=O)(=O)CC(=O)NCCN3CCOCC3)c(C)o2)c1	-0.2	/	1.2	6.7	-13.5	1.1
C/C(=N\OC(=O)Nc1ccccc1)c1cnn(-c2cc(C(F)(F)F)cc(C)n2)c1C	-0.4	4.6	4.2	4.0	-11.8	-26.0
COc1cc(O)cc(O)c1C(=O)/C=C/c1ccccc1	0.3	21.4	26.0	14.1	-11.5	51.8*
Cc1nnc(NC(=O)c2ccc(N3CCCC3=O)cc2)s1	-0.4	/	-137.8	20.3	-22.8	-10.1
C=C(CC[C@@H](O)C(C)(C)O)[C@H]1CC[C@]2(C)[C@@H]1CCC1[C@@]3(C)CCC(=O)C(C)(C)C3CC[C@]12C (some centres undefined)	-0.1	/	5.9	3.6	-20.3	25.1
O=C(C=Cc1ccccc1)c1c[nH]c2ccccc2c1=O	-4.8	/	-18.3	23.6	-18.2	39.5
COc1ccc(COc2ccsc2C(=O)Nc2ccc(Cl)c(Cl)c2)cc1	5.2	-1.4	-47.3	14.8	-66.3*	44.0
C=CC[n+]1c(-c2ccc(Cl)cc2Cl)csc1Nc1ccc(NC(C)=O)cc1	1.0	3.5	94.7*	42.1	9.4	-8.6
Cc1c(NC(=O)c2cccc(NC(=O)COc3ccccc3C#N)c2)c(=O)n(-c2ccccc2)n1C	-0.2	/	44.7*	45.4	-4.6	-22.7
Cc1ccc2c(c1)N(CC(=O)NC1CCC(C)CC1)C(=O)c1cccnc1O2 (centres undefined)	-1.0	/	2.6	-5.8	-15.2	-17.2
COc1cc(/C=N/NC(=O)c2cc(-c3cccc(OC(C)C)c3)nc3ccccc23)ccc1O	-0.6	/	-91.9	53.0*	-16.1	-16.7
COc1ccc(C[C@@H]2OC3(C=CC(=O)C=C3)O[C@H]2Cc2ccc(OC)cc2)cc1	-1.1	/	87.2*	92.8*	-77.7*	85.0*
CC(NC(=O)OC(C)(C)C)C(=O)Oc1cc2oc(=O)cc(-c3ccccc3)c2cc1Cl (centres undefined)	1.6	5.2	-18.4	-16.7	-18.5	82.4*
COc1ccccc1NC(=O)CSc1ccc(-c2ccco2)nn1	0.4	/	-18.6	-14.4	-22.9	-2.8
CC(C)c1ccc(-c2cc(C(=O)NN3CCN(C)CC3)c3ccccc3n2)cc1	-1.9	66.4*	-164.7	77.0*	-28.6	11.4
CN1CCN(C2=C(NS(=O)(=O)c3ccccc3)C(=O)c3ccccc3C2=O)CC1	-0.4	/	-6.0	50.6*	5.5	14.5
CCn1c(=O)c2c(nc(SCC(=O)NC3CCCC3)n2C)n(C)c1=O	0.0	/	5.4	10.8	-2.4	7.6
CCc1ccccc1OCC(=O)Nc1cc(S(=O)(=O)N(CC)CC)ccc1N1CCOCC1	0.0	/	10.9	19.7	-18.5	22.3
CN(C)C1=NCCN1CC1CCCC1	-2.6	/	6.9	2.7	1.2	6.3
